PI5P4Ka inh: blocks human PI5P4K alpha kinase activity. AID 652105. hit rate 1.2% among 330,000. max response, %. PI5P4Kalpha enzyme, ADP-Glo luminescence, 60 min; hits give low values; active = max response of -50% or lower; inconclusive = between -30% and -50%; inactive = -30% or higher; note: value at the top dose of about 77 µM; % is set by controls: 0 for no effect and ±100 for the full control effect
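PI5P4Kalpha ADP-Glo assay; 5 microM ATP final; 60 min RT reaction; HEPES pH 7.4/EGTA/CHAPS, 5% DMSO; controls lacking substrate or enzyme; luminescent end-point.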
G9a inh: inhibitors of human histone lysine methyltransferase G9a. AID 504332. hit rate 8.8% among 350,000. G9a H3K9 monomethylation, AlphaScreen, 2 h. Q96KQ7. Potency, µM (series often up to 102 µM), for inactives: at the top dose activity, negative = inhibition, most hits filed as inhibitors; note: potency is the fitted concentration of half-maximal effect; % is set by controls: 0 for no effect and ±100 for the full control effect; nearly all actives have a fitted effect of over 75% in size
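Step 1: enzyme (final 20 nM) with compound, 15 min RT. Step 2: substrate peptide 500 nM and SAM 20 uM, 2 h RT. Step 3: anti-H3K9me1 antibody and AlphaScreen beads, 10 min, then plate read.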
PLK1 PBD inh: inhibitors of human PLK1 polo-box domain binding; AID 720504; Plk1 PBD binding of FITC phosphopeptide, fluorescence polarization; Potency, µM, for inactives: max response, negative = inhibition, usual class: inhibitors; hit rate 2.8% among 360,000; P53350; note: potency is the fitted concentration of half-maximal effect; series mostly up to about 57 µM; % is set by controls: 0 for no effect and ±100 for the full control effect; nearly all actives have a fitted effect of over 65% in size
HP1b binding inh: inhibitors of HP1-beta chromodomain binding to methylated histone tails | Potency, µM (series often up to 114 µM), for inactives: top-dose activity change, negative = inhibition, hits mostly inhibitors | AID 540317 | AlphaScreen HP1-beta / biotin-H3K9me3 peptide binding | hit rate 0.56% among 390,000 | P83916; note: potency is the fitted concentration of half-maximal effect; nearly all actives have a fitted effect of over 70% in size
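HP1-beta protein (50 nM final) preincubated 30 min at room temperature with biotinylated H3(1-18)K9me3 peptide (50 nM) in PBS pH 7.4, 0.01% Tween-20, then compound added for 30 min. AlphaScreen streptavidin donor/nickel chelate acceptor beads (10 ug/mL final), 30 min dark, luminescence read.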
JMJD2A Tudor: blocks the human JMJD2A Tudor domain | AlphaScreen JMJD2A-Tudor / H3K4me3 peptide binding | Potency, µM (top dose mostly 114 µM), for the others: at the highest dose activity change, negative = inhibition, actives largely listed as inhibitors | hit rate 4.4% among 390,000 | AID 504339; note: potency is the fitted concentration of half-maximal effect; % is set by controls: 0 for no effect and ±100 for the full control effect; nearly all actives have a fitted effect of over 50% in size
BAZ2B block: blocks human BAZ2B. Q9UIF8. AlphaScreen BAZ2B-H3K14Ac peptide displacement. Potency, µM (doses to about 114 µM), for the others: at the top dose activity change, negative = inhibition, actives largely listed as inhibitors. hit rate 4.4% among 360,000. AID 504333; note: potency is the fitted concentration of half-maximal effect; % is set by controls: 0 for no effect and ±100 for the full control effect; nearly all actives have a fitted effect of over 60% in size
Target sequence (Q9UIF8 whole entry, looked up): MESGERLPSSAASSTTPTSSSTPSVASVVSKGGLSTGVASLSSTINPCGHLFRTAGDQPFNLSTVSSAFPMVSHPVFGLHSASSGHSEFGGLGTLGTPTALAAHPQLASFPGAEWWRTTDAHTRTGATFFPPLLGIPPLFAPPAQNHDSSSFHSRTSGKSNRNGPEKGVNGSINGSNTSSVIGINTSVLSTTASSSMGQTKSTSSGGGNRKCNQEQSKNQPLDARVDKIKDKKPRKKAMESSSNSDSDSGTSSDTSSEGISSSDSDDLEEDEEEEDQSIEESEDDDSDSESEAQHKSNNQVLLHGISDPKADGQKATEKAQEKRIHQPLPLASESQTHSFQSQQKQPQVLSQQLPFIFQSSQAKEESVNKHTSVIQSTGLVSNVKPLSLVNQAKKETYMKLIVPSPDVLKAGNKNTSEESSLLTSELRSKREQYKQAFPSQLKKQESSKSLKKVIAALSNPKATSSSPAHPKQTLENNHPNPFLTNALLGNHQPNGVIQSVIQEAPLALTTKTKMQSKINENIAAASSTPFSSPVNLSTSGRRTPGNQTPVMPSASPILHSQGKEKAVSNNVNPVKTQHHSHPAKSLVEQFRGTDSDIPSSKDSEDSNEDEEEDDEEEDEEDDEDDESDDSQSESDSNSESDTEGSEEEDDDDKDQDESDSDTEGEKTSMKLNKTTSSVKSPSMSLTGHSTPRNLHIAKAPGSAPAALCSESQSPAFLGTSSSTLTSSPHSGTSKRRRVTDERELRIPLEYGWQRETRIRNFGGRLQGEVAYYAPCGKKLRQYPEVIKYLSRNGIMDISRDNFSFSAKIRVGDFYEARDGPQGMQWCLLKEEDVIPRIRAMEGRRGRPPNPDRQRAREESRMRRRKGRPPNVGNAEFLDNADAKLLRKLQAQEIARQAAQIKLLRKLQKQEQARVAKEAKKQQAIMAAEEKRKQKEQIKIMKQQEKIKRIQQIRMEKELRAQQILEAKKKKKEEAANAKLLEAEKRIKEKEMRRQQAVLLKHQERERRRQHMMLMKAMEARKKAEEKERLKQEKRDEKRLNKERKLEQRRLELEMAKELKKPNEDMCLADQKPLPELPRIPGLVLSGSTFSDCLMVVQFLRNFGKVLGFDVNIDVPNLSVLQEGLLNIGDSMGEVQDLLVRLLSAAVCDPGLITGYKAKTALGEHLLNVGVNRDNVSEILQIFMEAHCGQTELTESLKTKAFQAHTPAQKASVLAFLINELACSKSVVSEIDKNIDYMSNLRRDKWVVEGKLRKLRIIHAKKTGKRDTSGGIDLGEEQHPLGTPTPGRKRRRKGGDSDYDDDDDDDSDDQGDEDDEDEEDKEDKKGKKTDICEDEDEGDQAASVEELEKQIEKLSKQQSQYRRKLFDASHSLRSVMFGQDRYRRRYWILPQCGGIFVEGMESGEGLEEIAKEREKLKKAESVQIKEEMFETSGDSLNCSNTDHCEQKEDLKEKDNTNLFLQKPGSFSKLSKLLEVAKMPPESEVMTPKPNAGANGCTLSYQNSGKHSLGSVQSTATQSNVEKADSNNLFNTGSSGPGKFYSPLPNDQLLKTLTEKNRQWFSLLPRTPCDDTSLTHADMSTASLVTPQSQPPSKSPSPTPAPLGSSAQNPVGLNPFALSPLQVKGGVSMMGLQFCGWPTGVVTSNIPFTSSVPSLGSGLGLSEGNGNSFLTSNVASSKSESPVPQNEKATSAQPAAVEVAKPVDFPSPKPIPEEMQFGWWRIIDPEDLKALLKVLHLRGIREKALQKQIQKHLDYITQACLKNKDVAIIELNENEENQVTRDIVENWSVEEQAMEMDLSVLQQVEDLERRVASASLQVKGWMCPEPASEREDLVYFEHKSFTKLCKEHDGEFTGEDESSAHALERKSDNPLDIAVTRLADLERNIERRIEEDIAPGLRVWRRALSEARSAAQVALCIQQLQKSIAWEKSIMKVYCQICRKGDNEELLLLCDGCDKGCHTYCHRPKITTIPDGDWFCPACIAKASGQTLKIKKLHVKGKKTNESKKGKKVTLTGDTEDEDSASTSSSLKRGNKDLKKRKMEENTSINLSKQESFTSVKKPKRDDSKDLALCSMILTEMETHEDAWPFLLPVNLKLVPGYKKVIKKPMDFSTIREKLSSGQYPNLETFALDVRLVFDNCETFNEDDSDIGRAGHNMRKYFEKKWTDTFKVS
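AlphaScreen displacement: compounds (up to 110uM) incubated 30 min at room temperature with a preformed 50 nM BAZ2B/50 nM biotinylated H3K14Ac peptide complex in PBS pH 7.4 with Tween-20. Donor and acceptor beads at 10 ug/mL final added, 20 min light-protected before reading.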
Starred values were filed as active, the others as inactive; u = inconclusive; x = no result given; [ ] = remark or other dose. A selection: hits, their analogues and other compounds. The true share with any hit is near 12%. Unless noted, calls come from the whole dose curve; as a rule, active = well fitted curve in the direction sought with a large enough effect; inconclusive = small, poorly fitted or top-dose-only effect, or another doubt; inactive = no such curve, though single readings can be large; an effect the other way counts as inactive or inconclusive.

SMILES | PI5P4Ka inh | G9a inh | PLK1 PBD inh | HP1b binding inh | JMJD2A Tudor | BAZ2B block
Cc1cccc(N=N/C(=C\O)C(=O)c2cccs2)c1 | -11 | 28µM* | -16% | u | 25µM* | 11µM*
CCNc1ncc2nc(C)c(=O)n(CCc3ccccc3)c2n1 | x | -1%[0.501 µM] | x | x | x | x
CCOc1ccc(-c2cc(OC(=O)c3ccccc3)c3c(C)oc(C)c3c(=O)c2)cc1 | x | 11µM* | x | -8% | u | 35µM*
CN(C)CCCN(C(=O)c1ccc(S(=O)(=O)N2CCCCCC2)cc1)c1nc2c(F)cccc2s1 | 3 | x | -11% | -11% | -32% | u
CCC(C)Nc1nc(N)c([N+](=O)[O-])c(Nc2ccccc2OC)n1 (stereo unspecified) | 5 | 45µM* | 1% | u | u | u
CS(=O)(=O)N1N=C(c2ccco2)CC1c1ccc(Cl)cc1 (stereo unspecified) | u | 50µM* | -10% | 6% | -17% | -6%
COc1ccc(-c2ccc(NC(=O)c3ccco3)cc2)nn1 | -27 | 40µM* | -12% | -8% | -21% | 9%
CC(C)(C)C(=O)NCC(c1ccc2c(c1)OCO2)N1CCOCC1 (stereo unspecified) | x | -2%[59 µM] | x | 17%[57 µM] | -5% | -5%
COc1[nH]c(/N=C/c2ccco2)c(C#N)c1C#N | x | x | x | 22µM* | 32µM* | x
C=CCn1c(Cc2csc(N)n2)nnc1SCC(=O)OCC | x | 9%[59 µM] | -4% | 17% | 45µM* | 28µM*
COc1ccccc1/C=C/C=N/n1c(-c2ccc(Cl)cc2)n[nH]c1=S | 0 | x | 12µM* | u | 89µM* | u
COc1ccc(C(=O)CC(=O)C(=O)Nc2cccc(C(C)=O)c2)cc1 | 1 | -15% | -5% | 69% | -19% | -24%
CCN(C(=O)COC(=O)c1ncc(Cl)c(Cl)c1Cl)c1c(N)n(Cc2ccccc2)c(=O)[nH]c1=O | 0 | x | 6% | 29% | -2% | x
COc1cc2c(cc1/C=C/C(=O)O)OC(C)C2 (stereo unspecified) | -2 | -17% | 1% | 31% | -10% | -16%
Cc1[nH]c2ccccc2c1/C=N/NC(=O)c1cccs1 | u | u | 3% | 14% | u | u
Nc1ncnc2n[nH]c(Nc3ccc(F)cc3)c12 | x | -7%[59 µM] | x | x | x | x
Cn1c(-c2ccc(-c3ccccc3)cc2)c[nH]c1=S | -17 | 14µM* | -13% | -4% | u | -34%
Cc1ccc(CNc2oc(-c3ccco3)nc2S(=O)(=O)c2ccccc2)cc1 | -6 | 11µM* | -6% | 2% | -19% | -31%
O=C(c1nn2c(C(F)(F)F)cc(-c3cccs3)nc2c1Br)N1CCCc2ccccc21 | 10 | -12%[59 µM] | 3% | 25% | -7% | 4%
CCOC(=O)CNC(=O)CSc1nc(-c2ccc(C)cc2)ns1 | 0 | 50µM* | -26% | 53% | 6% | -3%
COc1cc2c(cc1OC)C(NNC(=O)c1ccc(Br)o1)=NC(C)(C)C2 | 2 | 35% | -1% | 29% | 4% | -21%
Cc1nccn1CC(=O)N/N=C/c1c[nH]c2ccccc12 | 6 | 5% | -10% | 26% | -14% | -21%

Screening results (PubChem BioAssay)
